Here are results for 29 compounds from PubChem BioAssay (NCATS).

Results filed as inconclusive are left out. Values without a mark were called inactive. The source made the active and inactive calls. Calls come from the whole dose curve; as a rule, active = well fitted curve in the direction sought with a large enough effect; inconclusive = small, poorly fitted or top-dose-only effect, or another doubt; inactive = no such curve, though single readings can be large; an effect the other way counts as inactive or inconclusive.

Experiment [1] has as its target Rap guanine nucleotide exchange factor 3 (Homo sapiens) (UniProt O95398). The experiment can be described thus: Confirmatory qHTS for antagonist of cAMP-regulated guanine nucleotide exchange factor 3 (EPAC1) (AID 1645880). Note: nearly all actives have a fitted effect of over 55% in size. Note: potency is the fitted concentration of half-maximal effect. The note with it: EPAC1 Rap1B-BODIPY-GDP exchange, fluorescence; series mostly up to 115 µM. Summed up:
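Nucleotide exchange uses 100 nM EPAC1, 250 nM RAP1B-BODIPY-GDP and 50 uM GDP, with compounds in a concentration-titration series. After 5 min at room temperature, fluorescence (480 nm ex/540 nm em) is read every 5 min for 30 min. Data are normalized to control ATA and DMSO.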
(In general: qHTS replaces the single test concentration by a dilution series.)

Experiment [2] has the same target. The experiment can be described thus: Confirmatory qHTS for agonist of cAMP-regulated guanine nucleotide exchange factor 3 (EPAC1) (AID 1645881).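 Note: EPAC1 catalysed release of BODIPY-GDP from Rap1B seen as fluorescence loss; 100% = effect of cAMP agonist control; nearly all actives have a fitted effect of over 75% in size.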 The note with it: EPAC1 Rap1B BODIPY-GDP exchange fluorescence; series mostly up to 154 µM.
Experiment [3] addresses Rap guanine nucleotide exchange factor 4 (Homo sapiens) (UniProt Q8WZA2). The experiment can be described thus: Confirmatory qHTS for agonist of cAMP-regulated guanine nucleotide exchange factor 4 (EPAC2) (AID 1645884).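 Note: nucleotide exchange releases bodipy-GDP from Rap1 and this lowers its fluorescence; % is set by controls: 0 for no effect and ±100 for the full control effect; nearly all actives have a fitted effect of over 65% in size.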 The note with it: EPAC2 GEF activity, Rap1B-BODIPY-GDP fluorescence; series mostly up to 154 µM.
Experiment [4] has the same target. The experiment can be described thus: Confirmatory qHTS for antagonist of cAMP-regulated guanine nucleotide exchange factor 4 (EPAC2) (AID 1645885). For activity change, negative = inhibition: % is set by controls: 0 for no effect and ±100 for the full control effect. Note: nearly all actives have a fitted effect of over 25% in size. Note: potency is the fitted concentration of half-maximal effect. The note with it: EPAC2 Rap1B-BODIPY-GDP exchange fluorescence, biochemical; series mostly up to 12.7 µM.
For experiment [5], the target named is Rap guanine nucleotide exchange factor 3 (Homo sapiens) (UniProt O95398). The experiment can be described thus: Counterscreen qHTS for antagonist of cAMP-regulated guanine nucleotide exchange factor 3 (EPAC1) (AID 1645888). Note: % of control where 0% means no effect. The note with it: Rap1B-BODIPY-GDP nucleotide exchange, fluorescence; series mostly up to 154 µM. Summed up: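 Measured: fluorescence of BODIPY-GDP bound to Rap1B, which falls as exchange proceeds. Conditions include 50 uM competing GDP, 5 and 30 min reads, and a later cAMP challenge for antagonist detection.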
Sequence of Rap guanine nucleotide exchange factor 3 (Homo sapiens) (O95398 whole entry, looked up): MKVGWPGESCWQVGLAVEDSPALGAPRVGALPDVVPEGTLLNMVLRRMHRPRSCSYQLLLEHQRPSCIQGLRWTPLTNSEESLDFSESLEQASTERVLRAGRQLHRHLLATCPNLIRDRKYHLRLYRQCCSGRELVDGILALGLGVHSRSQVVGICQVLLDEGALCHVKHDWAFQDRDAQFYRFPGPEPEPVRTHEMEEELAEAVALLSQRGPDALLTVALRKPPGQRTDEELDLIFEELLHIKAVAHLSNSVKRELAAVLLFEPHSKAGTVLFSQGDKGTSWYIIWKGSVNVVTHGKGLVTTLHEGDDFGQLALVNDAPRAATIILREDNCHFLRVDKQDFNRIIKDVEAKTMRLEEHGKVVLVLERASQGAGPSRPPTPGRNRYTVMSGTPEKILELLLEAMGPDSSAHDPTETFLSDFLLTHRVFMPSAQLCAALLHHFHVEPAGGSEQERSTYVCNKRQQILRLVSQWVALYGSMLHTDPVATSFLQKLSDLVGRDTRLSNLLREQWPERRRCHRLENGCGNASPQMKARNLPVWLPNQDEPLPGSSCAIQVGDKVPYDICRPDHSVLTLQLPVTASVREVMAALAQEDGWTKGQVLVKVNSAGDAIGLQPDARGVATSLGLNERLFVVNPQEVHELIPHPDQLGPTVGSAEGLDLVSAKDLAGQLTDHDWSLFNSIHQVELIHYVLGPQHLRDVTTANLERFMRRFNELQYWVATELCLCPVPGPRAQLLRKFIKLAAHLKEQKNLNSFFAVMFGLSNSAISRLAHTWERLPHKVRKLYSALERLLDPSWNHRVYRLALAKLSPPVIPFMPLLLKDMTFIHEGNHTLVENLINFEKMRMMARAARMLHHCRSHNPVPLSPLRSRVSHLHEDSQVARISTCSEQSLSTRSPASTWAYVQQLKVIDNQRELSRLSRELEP

Sequence of Rap guanine nucleotide exchange factor 4 (Homo sapiens) (Q8WZA2 whole entry, looked up): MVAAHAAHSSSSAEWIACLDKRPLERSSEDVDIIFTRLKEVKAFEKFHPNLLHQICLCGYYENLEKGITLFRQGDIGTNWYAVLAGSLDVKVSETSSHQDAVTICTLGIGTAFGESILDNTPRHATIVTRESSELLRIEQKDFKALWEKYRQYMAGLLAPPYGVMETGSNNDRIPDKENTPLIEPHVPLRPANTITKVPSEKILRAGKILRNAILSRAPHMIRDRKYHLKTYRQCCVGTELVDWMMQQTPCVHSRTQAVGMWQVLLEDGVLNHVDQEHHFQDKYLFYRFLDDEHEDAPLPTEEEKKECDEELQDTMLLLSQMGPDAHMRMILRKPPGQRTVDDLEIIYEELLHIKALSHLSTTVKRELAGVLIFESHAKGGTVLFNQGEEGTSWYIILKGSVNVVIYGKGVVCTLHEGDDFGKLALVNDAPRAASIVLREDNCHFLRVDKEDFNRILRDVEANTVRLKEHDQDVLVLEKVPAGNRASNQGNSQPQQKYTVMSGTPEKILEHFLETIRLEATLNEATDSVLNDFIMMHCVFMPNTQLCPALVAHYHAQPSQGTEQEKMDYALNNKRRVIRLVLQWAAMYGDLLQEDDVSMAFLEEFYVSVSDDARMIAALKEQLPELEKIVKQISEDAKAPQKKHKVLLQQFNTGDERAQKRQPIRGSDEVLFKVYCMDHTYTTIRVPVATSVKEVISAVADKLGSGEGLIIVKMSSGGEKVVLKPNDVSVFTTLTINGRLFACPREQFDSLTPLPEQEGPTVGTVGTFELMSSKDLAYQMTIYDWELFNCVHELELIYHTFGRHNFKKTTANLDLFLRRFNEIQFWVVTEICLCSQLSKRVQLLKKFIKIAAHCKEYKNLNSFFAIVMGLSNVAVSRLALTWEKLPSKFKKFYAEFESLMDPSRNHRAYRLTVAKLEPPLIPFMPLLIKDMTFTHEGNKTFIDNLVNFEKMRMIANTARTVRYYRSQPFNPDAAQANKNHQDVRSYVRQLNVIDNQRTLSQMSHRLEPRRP

On to `Cc1cccc(Nc2c([N+](=O)[O-])c(=O)oc3ccccc23)c1`, for which the Potency entry in experiment [1], in experiment [2], in experiment [3], in experiment [4] and in experiment [5] was “inactive” each time.

Consider `COC(=O)[C@@H]1C[C@@H](c2ccccc2)[C@H](C)C1(C)C`, for which the Potency entry in experiment [1], in experiment [2], in experiment [3], in experiment [4] and in experiment [5] was “inactive” throughout.

On to `CCN(CC(=O)Nc1c(F)cccc1F)C(=O)CCc1nc2sc3c(c2c(=O)[nH]1)CCCC3`, for which, in experiment [1], the Potency was 75.7 µM (active). The Potency entry in experiment [2], in experiment [3], in experiment [4] and in experiment [5] was “inactive” each time.

For `Cc1ccc(C)c(COC(=O)c2cc(S(=O)(=O)N3CCCCC3)ccc2N2CCOCC2)c1`, the Potency entry in experiment [1], in experiment [2], in experiment [3], in experiment [4] and in experiment [5] was “inactive” in each case.

Regarding `c1ccc(N2[C@@H]3c4ccccc4C[C@H]2c2ccccc23)cc1`, the Potency result in experiment [1], in experiment [2] and in experiment [4] was “inactive” each time. In experiment [3], the activation is 8.36% [at 17.1 µM, percent relative to cAMP agonist control]. Also, the activity change, negative = inhibition in experiment [5] is -11.2% [at 30.8 µM].

For `Cc1ccc(CN2C(=O)CSC2c2ccccc2F)cc1` (stereo not given), the Potency result in experiment [1], in experiment [2], in experiment [3] and in experiment [5] was “inactive” throughout. The Potency in experiment [4] is 33.8 µM (active).

As for `Cc1ccc(C(=O)O/N=C(\c2ccccc2)c2cccnc2)cc1`, the Potency result in experiment [1], in experiment [2] and in experiment [4] was “inactive” each time. The activation in experiment [3] is -3.55% [at 17.1 µM, percent relative to cAMP agonist control]. Besides, the activity change, negative = inhibition in experiment [5] was 3.07% [at 30.8 µM].

Consider `COc1ccccc1C(CC(=O)N1CCCC1)c1ccc2c(c1)OCO2` (stereo not given), for which the Potency entry in experiment [1], in experiment [2] and in experiment [4] was “inactive” in each case. For the same compound, in experiment [3], the activation is 2.08% [at 17.1 µM, percent relative to cAMP agonist control]. The activity change, negative = inhibition in experiment [5] is -9.86% [at 30.8 µM].

Take `CCOC(=O)C1=C(CSc2nc3ccccc3s2)NC(=O)NC1c1ccc(OC)cc1` (stereo not given): the Potency entry in experiment [1], in experiment [2], in experiment [3] and in experiment [5] was “inactive” each time. The outcome in experiment [4] was “inactive; activator; fitted 0.12 uM [at 12.7 µM]”.

As to `N#C/C(=C\c1ccc(O)c(O)c1)C(=O)Nc1cccc2ncccc12`, in experiment [1], the Potency is 7.57 µM (active). The Potency entry in experiment [2], in experiment [3], in experiment [4] and in experiment [5] was “inactive” throughout.

With `CCOC(=O)c1sc(N=NC2=C(O)CCCC2=O)c(C(=O)OCC)c1C`, the Potency in experiment [1] is 8.91 µM (active). Also, the Potency result in experiment [2] and in experiment [4] was “inactive” each time. Moreover, the activation in experiment [3] was -2.58% [at 17.1 µM, percent relative to cAMP agonist control]. Besides, the activity change, negative = inhibition in experiment [5] is -17% [at 30.8 µM].

For `Cc1ccc(NC(=O)c2ccc(Cl)cc2Cl)c(C(=O)c2ccccc2)c1`, the Potency entry in experiment [1], in experiment [2], in experiment [3] and in experiment [5] was “inactive” throughout. The outcome in experiment [4] was “inactive [at 12.7 µM]”.

Take `CCCCOc1ccccc1Cn1c(=O)oc2ccc(C)cc21`: the Potency entry in experiment [1], in experiment [2], in experiment [3], in experiment [4] and in experiment [5] was “inactive” each time.

Turning to `CC(=O)N1N=C(N)SC1c1ccc(Cl)c(Cl)c1` (stereo not given), the Potency entry in experiment [1], in experiment [2] and in experiment [4] was “inactive” throughout. For the same compound, the activation in experiment [3] is -0.153% [at 17.1 µM, percent relative to cAMP agonist control]. In experiment [5], the activity change, negative = inhibition was -0.904% [at 30.8 µM].

Take `CCCc1cc(C(=O)Nc2ccccc2SC)no1`: the Potency result in experiment [1], in experiment [2], in experiment [3], in experiment [4] and in experiment [5] was “inactive” throughout.

Take `Cc1ccc([C@H]2C(C(=O)O)=CC[C@@H](c3ccc(Cl)c(Cl)c3)N2S(=O)(=O)c2ccc(C)cc2)cc1`: the Potency in experiment [1] is 56.2 µM (active). In addition, the Potency entry in experiment [2] and in experiment [4] was “inactive” each time. The activation in experiment [3] is 12.8% [at 17.1 µM, percent relative to cAMP agonist control]. The activity change, negative = inhibition in experiment [5] was -5.89% [at 30.8 µM].

Consider `CCCCn1c(N)c(N(CCOC)C(=O)c2ccc(C)c(S(=O)(=O)N3CCCCC3)c2)c(=O)[nH]c1=O`, for which the Potency entry in experiment [1], in experiment [2], in experiment [3], in experiment [4] and in experiment [5] was “inactive” each time.

As for `CCSc1nnc(NC(=O)C2CCN(S(=O)(=O)c3ccccc3C(F)(F)F)CC2)s1`, the Potency entry in experiment [1], in experiment [2], in experiment [3], in experiment [4] and in experiment [5] was “inactive” each time.

Regarding `Cc1cccc(Cc2cnc(N3C(=N)SC(c4ccccc4)C3=O)s2)c1` (stereo not given), the Potency result in experiment [1], in experiment [2], in experiment [3], in experiment [4] and in experiment [5] was “inactive” throughout.

In the case of `O=C(N/N=C\c1cc([N+](=O)[O-])ccc1N1CCCC1)c1ccccn1`, the Potency result in experiment [1], in experiment [2] and in experiment [4] was “inactive” in each case. The activation in experiment [3] is 3.56% [at 17.1 µM, percent relative to cAMP agonist control]. For the same compound, the activity change, negative = inhibition in experiment [5] was -14.6% [at 30.8 µM].

In the case of `Nn1cnnc1N/N=C/c1ccc(Cl)c([N+](=O)[O-])c1`, the Potency entry in experiment [1], in experiment [2], in experiment [3], in experiment [4] and in experiment [5] was “inactive” each time.

Take `CC(=O)C[C@H]1SC[C@@H](C(C)C)N1S(=O)(=O)c1ccc(C)cc1`: the Potency entry in experiment [1], in experiment [2], in experiment [3], in experiment [4] and in experiment [5] was “inactive” in each case.

In the case of `O=C(c1ccco1)N(Cc1ccc([N+](=O)[O-])cc1)c1ccc(Cl)cc1`, the Potency result in experiment [1], in experiment [2], in experiment [3], in experiment [4] and in experiment [5] was “inactive” in each case.

Turning to `CCc1nc2c(OCc3ccc(Cl)cc3)cccn2c1N(C)C(=O)c1ccccc1F`, the Potency entry in experiment [1], in experiment [2] and in experiment [4] was “inactive” in each case. Further, the activation in experiment [3] is 3.03% [at 17.1 µM, percent relative to cAMP agonist control]. In addition, in experiment [5], the activity change, negative = inhibition was -10.9% [at 30.8 µM].

For the compound `O=C(O)c1ccc(C=C(c2nc3ccccc3s2)c2nc3ccccc3s2)cc1`, in experiment [1], the Potency is 42.6 µM (active). The Potency result in experiment [2], in experiment [3], in experiment [4] and in experiment [5] was “inactive” in each case.

In the case of `COc1ccc2ccccc2c1C(=O)/C=C\c1ccoc1`, the Potency in experiment [1] was 42.6 µM (active). Further, the Potency result in experiment [2], in experiment [3], in experiment [4] and in experiment [5] was “inactive” each time.

Consider `CCn1c(C(=O)N2CCCC(C(=O)N3CCN(c4cc(C)ccc4C)CC3)C2)cc2sccc21` (stereo not given), for which the Potency result in experiment [1], in experiment [2], in experiment [3] and in experiment [5] was “inactive” throughout. Further, in experiment [4], the outcome is “inactive [at 12.7 µM]”.

With `COc1ccc(-c2nn(-c3ccccc3)cc2/C=N/n2cnnc2)cc1OC`, the Potency entry in experiment [1], in experiment [2], in experiment [3], in experiment [4] and in experiment [5] was “inactive” each time.

With `O=C1Nc2c(Cl)cc(Cl)cc2C1=O`, the Potency result in experiment [1], in experiment [2], in experiment [3], in experiment [4] and in experiment [5] was “inactive” each time.
